Pyk2 oligo antag = blocks oligomerization of human Pyk2 in cells. Q14289. Q293 cells, Pyk2 FERM NanoBiT luminescence; hits give low values. z-score (the deposit names both 25 µM and 10 µM). 99,000 tested, 0.83% active. AID 1347419;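 active means Z-score of -3 or lower, scaled per plate to the spread of control and sample wells; inactive means z-score above -3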;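 further: negative z-score means lost luminescence so less FERM oligomerization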
M1 antag = blocks the rat M1 muscarinic receptor response to acetylcholine; B-score at 10 µM; P08482; 64,000 tested, 3.4% active; CHO-M1 cells, Fluo-4 calcium, ACh EC80 antagonist mode; hits give low values;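 active means calcium fluorescence response, raw or row-and-column corrected B-score, differing from the plate sample mean either way at a set confidence level, mostly lower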
Target sequence (P08482 whole entry, looked up): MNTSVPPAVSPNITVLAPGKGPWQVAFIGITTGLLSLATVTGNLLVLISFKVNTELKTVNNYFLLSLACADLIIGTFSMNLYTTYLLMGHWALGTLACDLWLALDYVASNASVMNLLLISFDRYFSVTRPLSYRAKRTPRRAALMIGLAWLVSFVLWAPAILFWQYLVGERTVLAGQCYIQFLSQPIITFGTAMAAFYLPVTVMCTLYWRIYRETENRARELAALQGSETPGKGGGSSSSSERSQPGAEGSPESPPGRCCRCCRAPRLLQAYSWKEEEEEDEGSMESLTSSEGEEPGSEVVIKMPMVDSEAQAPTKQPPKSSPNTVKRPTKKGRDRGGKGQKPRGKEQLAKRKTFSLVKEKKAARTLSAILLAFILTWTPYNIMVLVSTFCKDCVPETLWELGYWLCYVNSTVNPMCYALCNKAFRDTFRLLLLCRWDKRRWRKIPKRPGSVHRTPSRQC
M1 ag = activates the M1 muscarinic receptor. AID 626. B-score at 10 µM. CHO-M1 cells, Fluo-4 calcium fluorescence, agonist mode; hits give high values. 64,000 tested, 3% active;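 active means fluorescence rise, raw or as B-score row- and column-corrected plate score, outside the 99.7% band of its plate's samples, either direction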
Cav32 inh = inhibitors of human Cav3.2 T-type calcium channel; O95180; Cav3.2-expressing cells, Fluo-4 calcium fluorescence FDSS; hits give low values; B-score at 10 µM; 100,000 tested, 4% active;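 active means single-dose well whose peak fluorescence ratio is a statistical outlier from its plate by either plate-standardised score or position-corrected B-score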
M1 antag confirm = confirmation of rat M1 muscarinic receptor antagonists; AID 677; 1,700 tested, 43% active; calcium response (max-min fluorescence) at 10 µM; shares compounds with M1 antag; CHO-M1 cells, Fluo-4 calcium, ACh EC80 antagonism; hits give low values;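 active means calcium response below the same-plate mean of wells given acetylcholine alone at its 80%-effect dose, minus 3 SD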
mGluR4 antag = mGluR4 (human) activity, M1 antagonist secondary assay | shares compounds with M1 antag | CHO-mGluR4 calcium flux, Fluo-4 fluorescence, glutamate EC80; hits give low values | fluorescence response (max-min) at 10 µM | 1,700 tested, 0.9% active;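 active means fluorescence response below the plate's average for near-maximal glutamate wells, less 3 SD of those wells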;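 further: raw unnormalized fluorescence span taken in the window right after glutamate addition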
Each line names hits and unclear results; the compound was inactive in the other large screens (follow-up assays come after a bar, where shown). In the library only some 7.1% were active in any assay of this set; here they are far more common.

CC(=O)Nc1ccc(S(=O)(=O)N2CCN(C34CC5CC(CC(C5)C3)C4)CC2)cc1	M1 antag -3.1 | M1 antag confirm inactive | mGluR4 antag inactive
O=C(CCNS(=O)(=O)c1cccc2nsnc12)N1CCN(c2ccccn2)CC1	M1 antag -2 (no result: Cav32 inh) | M1 antag confirm 42 | mGluR4 antag inactive
C#CCOCCOCCOCCNc1nc(N2CCN(C(=O)C([C@@H](C)CC)n3cc(C(N)COC(=O)C(F)(F)F)nn3)CC2)nc(N2CCN(C(=O)C([C@@H](C)CC)n3cc(C(N)CC(C)C)nn3)CC2)n1 (some centres undefined)	none (no result: Pyk2 oligo antag, M1 antag, M1 ag)
Cc1ccc(S(=O)(=O)Nc2nsc(N)n2)cc1	M1 antag -2.9 | M1 antag confirm inactive | mGluR4 antag inactive
CCCCN(C(=O)c1ccc(Cl)cc1)C1CC2CCC(C1)N2C (centres undefined)	M1 antag -2.1 (no result: Pyk2 oligo antag) | M1 antag confirm 369 | mGluR4 antag inactive
Nc1ncc(Br)cc1S(=O)(=O)NCCC(=O)N1CCN(c2ncccn2)CC1	M1 antag -2.9 | M1 antag confirm inactive | mGluR4 antag inactive
COCCOC(=O)C1=C(C)Nc2cc(=O)[nH]c(=O)n2C1c1cccc([N+](=O)[O-])c1 (centres undefined)	none (no result: M1 antag, M1 ag, Cav32 inh)
Cc1ccc2oc(=O)c3cnn(CC(=O)Nc4ccccc4N4CCN(C)CC4)c3c2c1	M1 antag -16 (no result: Pyk2 oligo antag) | M1 antag confirm 252 | mGluR4 antag inactive
COc1ccccc1NS(=O)(=O)c1ccc2c(c1)n(C)c(=O)n2C	none (no result: M1 antag, M1 ag)
CCOC(=O)CNC(=O)c1sc2ncnc(N3CCc4ccccc4C3)c2c1C	none (no result: M1 antag, M1 ag, Cav32 inh)
Cc1ccc2oc(=O)c3cnn(CC(=O)NC4CCC(C)CC4)c3c2c1 (centres undefined)	none (no result: Pyk2 oligo antag)
COc1ccc(-c2nnc(SCC(=O)NC(=O)NCc3ccco3)o2)cc1	none
CC1(C)CC(N2CCC(=O)N(C3CC(C)(C)NC(C)(C)C3)C2)CC(C)(C)N1	M1 antag -3.2 | M1 antag confirm inactive | mGluR4 antag inactive
Cc1onc(-c2ccccc2)c1C(=O)Nc1sc2c(c1C#N)CCC(C)C2 (centres undefined)	none
COc1ccc(-n2c(Cc3cccn3C)nnc2SCC(=O)N2CCCc3ccccc32)cc1	none
CCOC(=O)COc1ccc(S(=O)(=O)Nc2ccc(C)cc2)cc1	none (no result: M1 antag, M1 ag)
Cc1oc2nc(SCC(=O)N3CCCCC3)nc(N)c2c1C	none (no result: Pyk2 oligo antag, Cav32 inh)
C#Cc1ccc([C@@H]2C=C(C(=O)N3CCN(Cc4ccc5c(c4)OCO5)CC3)O[C@H](OCC)[C@H]2CCCO)cc1	none (no result: Pyk2 oligo antag, M1 antag, M1 ag)
O=C(c1cccc(Cl)c1)N(Cc1cccs1)C1CCS(=O)(=O)C1 (centres undefined)	none
COCCOC(=O)c1c(C)nc(SCC(=O)Nc2ccc(OC)cc2)c(C#N)c1-c1ccco1	none
CCN(CC)CCOc1ncnc2c1oc1ccccc12	M1 antag -1.6 | M1 antag confirm 584 | mGluR4 antag inactive
Cc1cc(C(=O)CSc2nncs2)c(C)n1-c1ccc2c(c1)OCO2	M1 antag -4.2 | M1 antag confirm 403 | mGluR4 antag inactive
O=S(=O)(c1cc(Cl)ccc1Cl)N1CC2CCCN2c2ccc(C(F)(F)F)cc21 (centres undefined)	none (no result: M1 antag, M1 ag)
CCOC(=O)N1CCN(C(=O)C(C)(C)Oc2ccc(Cl)cc2)CC1	M1 antag -2.6 (no result: Pyk2 oligo antag) | M1 antag confirm inactive | mGluR4 antag inactive
O=C(C1CCN(S(=O)(=O)c2cccc3nsnc23)CC1)N1CCN(c2ccccc2F)CC1	none
COc1ccc(OC)c(NC(=O)c2cc3n(n2)C(C(F)(F)F)CC(c2ccc4c(c2)OCO4)N3)c1 (centres undefined)	none
CCN(CC)S(=O)(=O)c1ccc2oc(C(=O)NCCCN3CCOCC3)c(C)c2c1	none (no result: M1 antag, M1 ag)
Cc1ccc(Cn2c(C(C)Nc3nc(-c4ccc(Cl)c([N+](=O)[O-])c4)cs3)nc3cc(C(F)(F)F)ccc32)cc1 (centres undefined)	none (no result: Pyk2 oligo antag, M1 antag, M1 ag)
CCOC(=O)CC(Nc1nc(N2CCOCC2)nc(N2CCOCC2)n1)c1ccccc1Cl (centres undefined)	M1 antag -12 (no result: Cav32 inh) | M1 antag confirm 366 | mGluR4 antag inactive
COCc1cc(C)nc(OCC(=O)N/N=C/c2cccc(OC)c2)c1C#N	none (no result: M1 antag, M1 ag)
O=C1CC(c2ccc(Cl)cc2)CC(O)=C1C=NCCN1CCNCC1 (centres undefined)	M1 antag -5.3 (no result: Pyk2 oligo antag) | M1 antag confirm 512 | mGluR4 antag inactive
COC(=O)c1ccccc1NC(=O)N1CCN(C/C=C/c2ccccc2)CC1	M1 antag -4.1 | M1 antag confirm inactive | mGluR4 antag inactive
N#CC1=C2SCN(c3ccccc3)CN2C(=O)CC1c1cccs1 (centres undefined)	M1 antag -3.6 | M1 antag confirm inactive | mGluR4 antag inactive
CCC(=O)Nc1cc(Cl)ccc1N1CCN(C(=O)CC)CC1	M1 antag -4.9 | M1 antag confirm inactive | mGluR4 antag inactive
COc1ccc(OCCNc2cc(N3CCCCC3)ccc2[N+](=O)[O-])cc1	none (no result: M1 antag, M1 ag, Cav32 inh)
CCOC(=O)N1CCN(C(=O)C2CCC(CNS(=O)(=O)c3ccc(Cl)cc3)CC2)CC1 (centres undefined)	M1 antag -2.9 | M1 antag confirm inactive | mGluR4 antag inactive
CCOC(=O)N1CCN(S(=O)(=O)c2cc(C)c(C)cc2C)CC1	none
Cc1ccc(NC(=O)NC2CCCCC2)cc1Cl	M1 antag -1.1 | M1 antag confirm inactive | mGluR4 antag inactive
Cc1ccccc1-c1nn2c(-c3ccccc3)nnc2s1	M1 antag -2.7 | M1 antag confirm inactive | mGluR4 antag inactive
O=C(NCc1ccco1)c1cc2cc3ccc(Cl)cc3nc2o1	M1 antag -2.5 | M1 antag confirm inactive | mGluR4 antag inactive
Cn1c(C(=O)NCCCN2CCCCCC2)cc2c(=O)n(C)c3ccccc3c21	M1 antag -3.2 (no result: Pyk2 oligo antag) | M1 antag confirm 511 | mGluR4 antag inactive
CCC(C)NC(=O)CCS(=O)(=O)c1ccc2c(c1)n(C)c(=O)c(=O)n2C (centres undefined)	none (no result: Pyk2 oligo antag)
O=C(CN1CCSCC1)N1CCc2[nH]c3ccc(Br)cc3c2C1	M1 antag -11 (no result: Pyk2 oligo antag) | M1 antag confirm 124 | mGluR4 antag inactive
C=CCSc1nnc2c(n1)OC(c1cccnc1)N(C(C)=O)c1ccccc1-2 (centres undefined)	M1 antag -4.2 | M1 antag confirm 373 | mGluR4 antag inactive
Cc1ccc(C)n1-n1c(C)nc2sc3c(c2c1=O)CCCCC3	M1 antag -5.6, Cav32 inh -5.6 | M1 antag confirm 325 | mGluR4 antag inactive
CC(C)CCNC(=O)C(c1cccs1)N(CC1CCCO1)C(=O)Cn1nnc2ccccc21 (centres undefined)	none
c1cncc(C(c2nnnn2C2CCCC2)N2CCCC2)c1 (centres undefined)	M1 antag -2 | M1 antag confirm inactive | mGluR4 antag inactive
O=C(Nc1ccc(Br)c(Cl)c1)C1CC1	M1 antag -6.2 | M1 antag confirm inactive | mGluR4 antag inactive
CCCC(C)NS(=O)(=O)c1ccc(OC)c(C)c1 (centres undefined)	none (no result: M1 antag, M1 ag)
CCOC(=O)CN1C(=O)C(CC)Oc2ccc(Cl)cc21 (centres undefined)	M1 antag -3.6 | M1 antag confirm inactive | mGluR4 antag inactive
NC(=O)C1CCN(C(c2ccccc2)c2nnnn2C2CCCC2)CC1 (centres undefined)	none (no result: M1 antag, M1 ag)
CC1CCc2cc(F)ccc2N1C(=O)CSc1nnc(-c2cccs2)n1C (centres undefined)	M1 antag -6.1 | M1 antag confirm inactive | mGluR4 antag inactive
COc1cc(OC)c(NC(=O)CCNS(=O)(=O)c2cc(Br)cnc2N)cc1Cl	M1 antag -6.9 (no result: Cav32 inh) | M1 antag confirm inactive | mGluR4 antag inactive
COc1ccc(NS(=O)(=O)c2cc(NC(=O)c3cccc(OCc4c(C)noc4C)c3)ccc2OC)cc1	none (no result: M1 antag, M1 ag, Cav32 inh)
Cn1cnnc1SCc1ccc(C(=O)n2ncc(C#N)c2N)cc1	M1 antag -3.6 | M1 antag confirm inactive | mGluR4 antag inactive

High-throughput results as filed in PubChem.
